# PubChem BioAssay (NCATS)
# Results filed as inconclusive are left out. Entries that show only a call come without a potency. The source made the active and inactive calls. Unless noted, calls come from the whole dose curve; as a rule, active = well fitted curve in either direction with a large enough effect (not every such curve was filed as active); inconclusive = small, poorly fitted or top-dose-only effect, or another doubt; inactive = flat fitted curve, though single readings scatter.
# Columns and labels:
# [1] = tested on: HIV-1 nucleocapsid protein NCp7 (binding to TG oligonucleotide); experiment: HIV Nucleocapsid (AID 346; call rule not given here;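 note: potency is the fitted concentration of half-maximal effect; potency is for inhibitors that block NC binding and lower polarization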); conditions: HIV-1 NC / fluorescein-TGTGTGTG probe, fluorescence polarization
# Summary of the method: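 10 nM TG4xF probe with 100 nM nucleocapsid protein in high-salt Hepes pH 7.5 (250mM NaCl) containing 1uM ZnCl2 and reducing agents. Compound inhibition of binding was read as fluorescein polarization after 1 hr at room temperature.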
# [2] = target: Lysosomal acid glucosylceramidase (Homo sapiens) (UniProt P04062); experiment: Glucocerebrosidase-p2 (AID 348; in the data active = potency below about 10 µM; note: potency is the fitted concentration of half-maximal effect); conditions: purified GBA, blue fluorogenic substrate, 40 min
# Sequence of Lysosomal acid glucosylceramidase (Homo sapiens) (P04062 whole entry, looked up): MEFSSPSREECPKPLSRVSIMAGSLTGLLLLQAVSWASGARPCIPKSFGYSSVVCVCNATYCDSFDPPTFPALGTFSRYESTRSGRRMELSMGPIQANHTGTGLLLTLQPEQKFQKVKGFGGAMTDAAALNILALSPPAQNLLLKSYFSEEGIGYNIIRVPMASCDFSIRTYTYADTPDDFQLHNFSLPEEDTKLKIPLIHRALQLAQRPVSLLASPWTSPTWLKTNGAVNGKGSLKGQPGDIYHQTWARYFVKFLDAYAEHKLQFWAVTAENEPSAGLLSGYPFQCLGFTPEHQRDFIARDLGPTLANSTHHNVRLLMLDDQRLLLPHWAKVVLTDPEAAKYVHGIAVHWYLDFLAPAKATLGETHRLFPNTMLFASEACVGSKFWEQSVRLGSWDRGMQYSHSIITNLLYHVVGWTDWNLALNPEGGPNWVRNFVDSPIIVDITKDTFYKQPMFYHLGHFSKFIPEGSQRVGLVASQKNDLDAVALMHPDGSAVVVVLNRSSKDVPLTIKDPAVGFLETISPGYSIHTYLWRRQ
# Summary of the method: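 Compounds titrated from 0.6 nM upwards against 0.2 nM enzyme in pH 5.9 citric acid/KH2PO4, taurocholate, tween-20; blue fluorogenic substrate 80 uM, 40 min room temperature, stopped and read Ex 365/Em 440 for AC50.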
# [3] = AP1 Signaling Pathway (AID 357); conditions: ME-180 AP-1-bla reporter, EGF-induced, beta-lactamase ratio, 5 h; series mostly up to 17.2 µM
# Summary of the method: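 ME-180 cells with beta-lactamase reporter under AP-1 response element, stimulated with EC50 EGF; compounds tested in titration series, 5 h at 37 °C. CCF4 substrate added 2.5 h at room temperature; 460/530 nm emission ratio gave %activity and AC50.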
# [4] = Stat Signaling Pathway (AID 446); conditions: ME-180 SIE beta-lactamase reporter, IL-6 stimulated, 5 h; series mostly up to 17.2 µM;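 note: ME-180 cervical cancer cells given 40 pM IL-6 alongside compound; SIE-controlled beta-lactamase reporter measured as 460/530 nm FRET emission ratio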
# Summary of the method: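 Screening format detects activators and inhibitors alike: ME-180 SIE-bla cells stimulated at 40 pM IL-6 for 5 hrs with compound, then dual-emission beta-lactamase read at 405 nm excitation.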
# [5] = target: Mitogen-activated protein kinase 10 (Mus musculus) (UniProt Q61831); experiment: JNK3 AlphaScreen Assay (AID 530); conditions: JNK3 lysate, c-Jun phosphorylation; series mostly up to 57.1 µM;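 note: kinase came from lysate of stimulated human HepG2 cells; signal reports phosphorylation of biotinylated GST-cJun 1-79 at Ser73 with 10 µM ATP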
# Summary of the method: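 Pre-activated (IL-1β/TNFα) JNK3 in HepG2 lysates phosphorylates biotin-GST-cJun(1-79), 10 uM ATP; anti-phospho-cJun(Ser73) AlphaScreen read at room temperature, pH 7.6 Tris buffer. Compounds pre-incubated 15 min as titrations.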
# [6] = target: 3',5'-cyclic-AMP phosphodiesterase 4B (Homo sapiens) (UniProt Q07343); experiment: qHTS Assay for Inhibitors of PDE-IV (AID 607; active = well fitted activation curve with a large enough effect in the main read-out, with a control signal flat, not every such curve was filed as active); conditions: HEK293 ACTOne CNG channel cells, membrane potential fluorescence; series mostly up to 22.9 µM
# Sequence of 3',5'-cyclic-AMP phosphodiesterase 4B (Homo sapiens) (Q07343 whole entry, looked up): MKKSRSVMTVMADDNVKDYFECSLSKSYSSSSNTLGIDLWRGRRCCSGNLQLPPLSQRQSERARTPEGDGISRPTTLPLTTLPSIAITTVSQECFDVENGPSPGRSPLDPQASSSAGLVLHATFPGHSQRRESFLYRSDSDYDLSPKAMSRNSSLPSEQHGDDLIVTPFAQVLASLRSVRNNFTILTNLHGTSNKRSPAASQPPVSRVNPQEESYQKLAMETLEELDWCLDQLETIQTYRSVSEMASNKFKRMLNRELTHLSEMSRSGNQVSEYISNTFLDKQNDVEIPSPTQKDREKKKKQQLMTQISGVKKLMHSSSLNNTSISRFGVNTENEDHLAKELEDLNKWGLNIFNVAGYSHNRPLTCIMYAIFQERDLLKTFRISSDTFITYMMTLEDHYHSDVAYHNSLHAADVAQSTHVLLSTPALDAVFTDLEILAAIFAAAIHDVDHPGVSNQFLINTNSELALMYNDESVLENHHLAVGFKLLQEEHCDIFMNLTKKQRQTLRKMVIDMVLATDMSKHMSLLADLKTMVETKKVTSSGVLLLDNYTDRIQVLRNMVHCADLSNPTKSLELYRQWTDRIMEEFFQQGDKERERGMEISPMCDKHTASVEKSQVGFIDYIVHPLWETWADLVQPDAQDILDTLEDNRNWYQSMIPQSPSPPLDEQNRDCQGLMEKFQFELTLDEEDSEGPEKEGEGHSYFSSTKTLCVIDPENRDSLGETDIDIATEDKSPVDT
# Summary of the method: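 The readout is membrane depolarisation from a cAMP-sensing CNG channel, detected with a potential dye at ex 535/em 590. Cells were HEK293-derived (endogenous PDE-IV) at 1000 cells/well, titrated up to 22.9 uM final.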
# [7] = Primary qHTS for small molecule stabilizers of the endoplasmic reticulum resident proteome: Secreted ER Calcium Modulated Protein (SERCaMP) assay (AID 1508630; active = well fitted curve in the direction sought with a large enough effect; an effect the other way counts as inactive or inconclusive); conditions: SH-SY5Y GLuc-SERCaMP (Gaussia luciferase released on ER calcium loss) secretion, thapsigargin, luminescence; series mostly up to 38.4 µM
# Summary of the method: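 GLuc-SERCaMP-expressing SH-SY5Y cells, pretreated 16 h with compound, are challenged with thapsigargin to empty ER calcium stores; after 4 h, coelenterazine is added directly to the medium and luminescence is imaged.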
# [8] = target: Glucocorticoid receptor (Homo sapiens) (UniProt P04150); experiment: GR-GFP Redistribution (AID 450;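 active = compounds whose dose series gives a full or clear partial fitted curve of increased nuclear translocation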; note: potency is the fitted concentration of half-maximal effect); conditions: U2OS GR-GFP nuclear translocation, laser cytometry, 2 h
# Sequence of Glucocorticoid receptor (Homo sapiens) (P04150 whole entry, looked up, the tested form may be a part): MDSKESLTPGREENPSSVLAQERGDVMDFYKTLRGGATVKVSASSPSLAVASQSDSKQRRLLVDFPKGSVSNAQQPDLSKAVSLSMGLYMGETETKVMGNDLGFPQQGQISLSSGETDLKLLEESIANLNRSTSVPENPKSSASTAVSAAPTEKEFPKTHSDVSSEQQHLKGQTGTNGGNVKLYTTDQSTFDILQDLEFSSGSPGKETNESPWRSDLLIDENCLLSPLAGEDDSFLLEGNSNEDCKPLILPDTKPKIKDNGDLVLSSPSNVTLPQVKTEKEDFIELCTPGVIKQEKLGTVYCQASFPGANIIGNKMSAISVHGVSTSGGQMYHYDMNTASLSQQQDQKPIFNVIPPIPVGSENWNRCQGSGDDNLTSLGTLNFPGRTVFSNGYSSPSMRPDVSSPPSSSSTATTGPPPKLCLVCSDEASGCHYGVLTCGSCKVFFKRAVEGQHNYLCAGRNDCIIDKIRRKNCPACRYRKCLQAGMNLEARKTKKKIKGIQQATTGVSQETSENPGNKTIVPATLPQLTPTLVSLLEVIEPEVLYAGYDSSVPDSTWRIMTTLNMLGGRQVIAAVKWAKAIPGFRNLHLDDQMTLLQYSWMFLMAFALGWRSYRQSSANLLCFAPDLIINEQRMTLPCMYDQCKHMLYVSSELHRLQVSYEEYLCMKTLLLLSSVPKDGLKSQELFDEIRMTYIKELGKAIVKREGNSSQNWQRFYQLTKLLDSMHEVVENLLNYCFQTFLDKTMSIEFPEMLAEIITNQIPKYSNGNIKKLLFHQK
# [9] = target: Glucocorticoid receptor (Homo sapiens) (UniProt P04150); experiment: GR-EFC Redistribution (AID 451; calls by dose curve; note: potency is the fitted concentration of half-maximal effect); conditions: CHO-K1 GR-EFC translocation, beta-gal luminescence, 2 h
# Summary of the method: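 CHO-K1 cells expressing nuclear EA and GR-ED fragments of b-gal; compounds titrated up to 46 uM final, 2 h at 37 C. GR nuclear translocation read as complemented b-gal luminescence after 1 h RT detection.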
# [10] = target: Cytochrome P450 2D6 (Homo sapiens) (UniProt P10635); experiment: qHTS Assay for Inhibitors and Substrates of Cytochrome P450 2D6 (AID 891; active = well fitted curve in the direction sought with a large enough effect; an effect the other way counts as inactive or inconclusive; note: potency is the fitted concentration of half-maximal effect; nearly all actives have a fitted effect of over 60% in size); conditions: recombinant CYP2D6, luciferin-ME EGE luminescence; series mostly up to 57.1 µM
# Sequence of Cytochrome P450 2D6 (Homo sapiens) (P10635 whole entry, looked up): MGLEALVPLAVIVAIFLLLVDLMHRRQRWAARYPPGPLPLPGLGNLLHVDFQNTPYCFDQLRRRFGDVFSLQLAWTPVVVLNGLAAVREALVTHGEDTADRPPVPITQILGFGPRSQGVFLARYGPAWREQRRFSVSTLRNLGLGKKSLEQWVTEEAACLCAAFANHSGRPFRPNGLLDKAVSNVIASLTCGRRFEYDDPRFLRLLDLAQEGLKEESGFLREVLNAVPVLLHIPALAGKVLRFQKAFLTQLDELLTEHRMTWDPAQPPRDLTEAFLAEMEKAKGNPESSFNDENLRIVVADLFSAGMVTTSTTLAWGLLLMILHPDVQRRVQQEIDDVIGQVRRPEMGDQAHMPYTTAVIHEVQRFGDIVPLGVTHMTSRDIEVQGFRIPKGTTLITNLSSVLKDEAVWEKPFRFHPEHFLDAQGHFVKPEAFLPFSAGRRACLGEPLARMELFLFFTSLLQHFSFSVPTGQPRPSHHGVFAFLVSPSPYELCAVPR
# Summary of the method: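 Human CYP2D6 (5 nM) with 30 uM Luciferin-ME EGE (at Km) in 100 mM KPO4, compound preincubated 10 min, then NADPH regeneration system for 60 min at room temperature. Luciferin read by luminescence; normalized to 1.43 uM quinidine.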
# [11] = target: DNA dC->dU-editing enzyme APOBEC-3G (Homo sapiens) (UniProt Q9HC16); experiment: qHTS for inhibitors of Vif-A3G interactions: Validation (AID 588379; active = well fitted curve in the direction sought with a large enough effect; an effect the other way counts as inactive or inconclusive); conditions: Vif-A3G protein interaction assay; series mostly up to 46.1 µM
# Sequence of DNA dC->dU-editing enzyme APOBEC-3G (Homo sapiens) (Q9HC16 whole entry, looked up): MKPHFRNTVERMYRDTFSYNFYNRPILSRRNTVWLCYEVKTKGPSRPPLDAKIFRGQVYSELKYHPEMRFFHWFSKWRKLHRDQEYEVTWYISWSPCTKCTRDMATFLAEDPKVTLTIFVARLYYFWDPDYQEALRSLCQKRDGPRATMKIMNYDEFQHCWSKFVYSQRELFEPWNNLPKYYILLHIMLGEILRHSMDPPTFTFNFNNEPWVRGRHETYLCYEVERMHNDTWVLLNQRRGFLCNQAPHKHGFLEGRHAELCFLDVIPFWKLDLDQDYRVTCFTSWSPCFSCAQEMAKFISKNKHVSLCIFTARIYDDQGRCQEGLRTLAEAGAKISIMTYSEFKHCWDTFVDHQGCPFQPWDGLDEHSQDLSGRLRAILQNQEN
# Summary of the method: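 HeLa cells stably expressing Vif and A3G-eYFP, 700 cells/well, incubated overnight at 37 deg C, then exposed to compound overnight at 37 deg C. Inhibition of Vif-mediated degradation read as increased yellow fluorescence (Ex 488/Em 500-530) by laser-scanning cytometry.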
# [12] = qHTS Assay for Lipid Storage Modulators (AID 1519; calls by dose curve); conditions: Drosophila S3 cells, BODIPY lipid droplet/cell ratio, laser cytometry, cells loaded with oleic acid; for activity change, negative = inhibition: at 57.5 µM (top of the series)
# Summary of the method: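 Cells seeded at 5,000 per well were treated with compounds over a concentration series and loaded with oleic acid (400 uM, as added). Lipid droplet fluorescence (488 nm excitation, 500-530 nm channel) was read by laser-scanning cytometry and normalized to 20 uM Triacsin C.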
# [13] = measured here: cell count channel max response
# [14] = measured here: lipid channel max response
structure (smiles),measurement,setting,value
COc1ccc(NC(=O)N2CC3(CCN(C(=O)Oc4ccccc4)CC3)C2)cc1,Potency,[1],> 20 µM (inactive)
same,Potency,[2],> 11.4 µM (inactive)
same,outcome,[3],inactive
same,outcome,[4],inactive
same,outcome,[5],inactive
same,Potency,[6],inactive
same,outcome,[7],inactive
O=C(c1ccco1)N1CCC2(CC1)CN(Cc1ccncc1)C2,Potency,[1],> 20 µM (inactive)
same,outcome,[3],inactive
same,outcome,[4],inactive
same,outcome,[5],inactive
same,Potency,[6],inactive
same,outcome,[7],inactive
CCCN(C/C=C\I)[C@@H]1CCc2ccc(O)cc2C1,Potency,[8],> 46 µM (inactive)
same,Potency,[9],> 46 µM (inactive)
same,Potency,[10],0.0158 µM (active)
same,outcome,[11],inactive
same,outcome,[7],inactive
CN1C[C@H](C(=O)N[C@@]2(C)O[C@@]3(O)C4CCCN4C(=O)C(Cc4ccccc4)N3C2=O)C[C@H]2c3cccc4[nH]cc(c34)C[C@H]21 (some centres undefined),"activity change, negative = inhibition",[12],12.3% (inactive)
same,max response,[12]; [13],8.55%
same,max response,[12]; [14],25.1%
CCC1CN2CCc3cc(OC)c(OC)cc3C2CC1CC1NCCc2cc(OC)c(OC)cc21 (centres undefined),"activity change, negative = inhibition",[12],7.1% (inactive)
same,max response,[12]; [13],-0.174%
same,max response,[12]; [14],8%
